Here are results for 17 compounds from PubChem BioAssay.

A number with no mark means an inactive call. Active and inactive are the calls of the source.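 Rule for the calls, unless noted: active = inhibition of the reporter signal at or above 50%; inactive = inhibition below 50%.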

The nature of the first experiment: blockers of RIG-like receptor reporter activation – cell-based, Sendai virus stimulus, luciferase, 10K MLSCN set, TLR/RLR signaling modifier project, primary screen (AID 602276;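 active = inhibition at or above 50% at 10 µM; inactive = inhibition below 50%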;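 note: firefly luciferase from ISG56 promoter only with Renilla not read in this screen; 0% = Sendai virus plus DMSO and 100% = medium plus DMSO without virus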). The settings on record: HEK293 RL24 IRF3 luciferase reporter, at 10 µM, hits give high values.
On to `COc1ccc([C@@H]2Sc3ccccc3N(CCN(C)C)C(=O)[C@@H]2OC(C)=O)cc1`, for which the inhibition is 16.3%.
Regarding `Fc1ccc(C(c2ccc(F)cc2)N2CCN(C/C=C/c3ccccc3)CC2)cc1`, the inhibition is 10.5%.
As to `CC1(C)S[C@@H]2[C@H](NC(=O)[C@H](N)c3ccccc3)C(=O)N2[C@H]1C(=O)O`, the inhibition was 7.78%.
For the compound `Nc1nc2c(ncn2COCCO)c(=O)[nH]1`, the inhibition is -1.97%.
`CC1=NS(=O)(=O)c2cc(Cl)ccc2N1`: the inhibition is 15.7%.

The next experiment can be described thus: TLR3 IRF3 reporter activation blockers – cell-based, poly I:C stimulus, luciferase, 10K MLSCN set, primary screen (AID 602277). The settings on record: HEK293-TLR3 RL24 IRF3 luciferase reporter, at 10 µM, hits give high values.
As for `O=C(NCC1CCCCN1)c1cc(OCC(F)(F)F)ccc1OCC(F)(F)F` (configuration not stated), the inhibition is 50.6% (active).
As to `CN1CCN(C2=Nc3cc(Cl)ccc3Nc3ccccc32)CC1`, the inhibition was 60.3% (active).
Still for that read-out and setting: the value for `CCN(CC)CCNC(=O)c1ccc(N)cc1` was 3.63%; that for `COc1cc2nc(N3CCN(C(=O)C4CCCO4)CC3)nc(N)c2cc1OC` (configuration not stated) was 30.2%; that for `O=C(CCCN1CCC(O)(c2ccc(Cl)cc2)CC1)c1ccc(F)cc1` was -5.69%.
Regarding `COc1ccc(-c2coc3cc(O)cc(O)c3c2=O)cc1`, the inhibition was -200%.
Regarding `CN(C)CCCN1c2ccccc2CCc2ccccc21`, the inhibition was 5.17%.
On to `CC[C@]1(O)C[C@@H]2CN(CCc3c([nH]c4ccccc34)[C@@](C(=O)OC)(c3cc4c(cc3OC)N(C)[C@H]3[C@@](O)(C(=O)OC)[C@H](OC(C)=O)[C@]5(CC)C=CCN6CC[C@]43[C@@H]65)C2)C1`, for which the inhibition is 90.5% (active).
Regarding `NC(N)=Nc1nc(CSCC/C(N)=N/S(N)(=O)=O)cs1`, the inhibition was 42.5%.
Regarding `CC(=O)O[C@@]12CO[C@@H]1C[C@H](O)[C@@]1(C)C(=O)[C@H](O)C3=C(C)[C@@H](OC(=O)[C@H](O)[C@@H](NC(=O)OC(C)(C)C)c4ccccc4)C[C@](O)([C@@H](OC(=O)c4ccccc4)[C@H]21)C3(C)C`, the inhibition was 38.9%.
`CC[C@H]1CN2CCc3cc(OC)c(OC)cc3[C@@H]2C[C@@H]1C[C@H]1NCCc2cc(OC)c(OC)cc21`: the inhibition is 103% (active).
For the compound `Cc1nnc(NS(=O)(=O)c2ccc(N)cc2)s1`, the inhibition is -8.79%.
As for `COc1ccc([C@@H]2Sc3ccccc3N(CCN(C)C)C(=O)[C@@H]2OC(C)=O)cc1`, the inhibition is 35.5%.
Regarding `Fc1ccc(C(c2ccc(F)cc2)N2CCN(C/C=C/c3ccccc3)CC2)cc1`, the inhibition was 42.4%.
As to `CC1(C)S[C@@H]2[C@H](NC(=O)[C@H](N)c3ccccc3)C(=O)N2[C@H]1C(=O)O`, the inhibition is 28.7%.
The same measure, in the same setting: the value for `Nc1nc2c(ncn2COCCO)c(=O)[nH]1` was 26.2%; that for `CC1=NS(=O)(=O)c2cc(Cl)ccc2N1` was 41.7%.
